Rows were chosen to be rich in hits. Some 1.8% of all compounds tested hit in one or more screens of this group.
BRCA1 expr up: activators of BRCA1 expression | AID 624202 | MCF7-BRCA1-FFLuc reporter, luminescence, 48 h; response scale: scaled: vehicle 0%, 10 µM genistein 100% | 380,000 tested, 1.1% active | Potency, µM (doses to about 46.1 µM), inactives show at the highest dose activation, hits mostly activators; also: potency is read from the fitted curve at half-maximal effect; nearly all actives have a fitted effect of over 80% in size
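Reporter cells (MCF7, BRCA1 promoter-firefly luciferase) received library compounds across a concentration series for 48 h. End-point luminescence was measured and concentration-effect curves derived after normalization.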
AT treatment: potential ataxia-telangiectasia treatment. F2112 A-T fibroblasts, KAP-1 phosphorylation AlphaLISA; neocarzinostatin DNA damage 30 min before lysis. Potency, µM (highest dose often 57.5 µM), inactives show at the highest dose activation, actives largely listed as activators. 320,000 tested, 0.19% active; also: potency is read from the fitted curve at half-maximal effect; % of control where 0% means no effect; nearly all actives have a fitted effect of over 45% in size
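ATM-like activity read as KAP-1 phosphorylation via AlphaLISA donor/acceptor antibody pairs after lysis and 6 hr at 25C. Cells were ATM-null patient fibroblasts (F2112, hTERT), dosed 60 min, then exposed to the DSB inducer NCS for 30 min.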
CCT modulator: cytosolic chaperonin activity modulation; AID 651819; activity change, % (no concentration beside the values), hits read low; purified chaperonin ATPase assay, HTRF ADP detection, 30 min; 360,000 tested, 0.3% active; in the data active = activity change below about -30%; also: % is scaled to controls: 0 for no effect and ±100 for the full control effect
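ATPase activity: ADP formed was measured by HTRF Transcreener (665/615 nm ratio) after 30 min at 37 deg C with 10 uM ATP. Compounds screened at one 76 uM concentration against 40 or 20 nM TRiC in Tris pH 7.4/KCl/MgCl2/DTT buffer.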
Akt phos inh: Akt phosphorylation inhibition; Neuro2A IGF-stimulated pAkt S473 HTRF, 20 min; stronger effect = lower value; activity change, % for hits at 50 µM; 360,000 tested, 0.32% active; in the data active = activity change below about -80%; inconclusive = mostly about -51% to -80%; also: % is scaled to controls: 0 for no effect and ±100 for the full control effect
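Neuro2A cells (4,500/well, DMEM with 0.5% FBS) were treated with compound at a single 50 µM final concentration, stimulated with 6 nM IGF for 20 min at 37 °C, and lysed. Phospho-Akt Ser473 was read by HTRF as 665/615 ratio ×10^4.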
Mm-Cpn inhibitor: M. maripaludis TRiC chaperonin inhibition. purified Mm-Cpn ATPase, ADP Transcreener TR-FRET. Potency, µM (doses to about 76.9 µM), for inactives: at the highest dose activity, negative = inhibition, usual class: inhibitors. 330,000 tested, 0.031% active. AID 504842; also: potency is read from the fitted curve at half-maximal effect; % is scaled to controls: 0 for no effect and ±100 for the full control effect; nearly all actives have a fitted effect of over 80% in size
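Measured: ADP formation by purified Mm-CPN. Conditions: 25 nM protein, 10 uM ATP, Tris pH 7.4 with Mg2+, K+ and DTT, 37°C for 30 min. Detection: Transcreener HTRF after 30 min at room temperature.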
Active calls of the source: *; i = inactive; u = inconclusive; x = no result given; [ ] = another dose, or the depositor's remark. Unless noted, calls follow the shape of the dose curve; as a rule, active = well fitted curve in the direction sought with a large enough effect; inconclusive = small, poorly fitted or top-dose-only effect, or another doubt; inactive = no such curve, though single readings can be large; an effect the other way counts as inactive or inconclusive.

SMILES	BRCA1 expr up	AT treatment	CCT modulator	Akt phos inh	Mm-Cpn inhibitor
COc1ccc2sc(-c3ccc(SC)cc3)c(C#CC(C)(C)O)c2c1	-58%	u	-19	i	-11%
CNc1nnc(CSc2nc3ccccc3s2)s1	11µM*	3%	-2	i	-1%
O=C(N[C@@H](Cc1ccccc1)C(=O)NC1CCCCC1)c1ccco1	14%	-3%	0	i	1%
Cc1oc2ccc(OCc3ccc(Br)cc3)cc2c1C(=O)O	57%	3.5µM*	1	i	4%
O=c1c2ccccc2oc2ccc(Oc3ccccc3)cc12	3.5µM*	29%	-3	i	1%
CC(C)N1CCC(=NNC(=O)c2cccs2)CC1	8.9µM*	18%	0	i	2%
C=CCNC(=O)c1ccc(-c2nc(-c3ccc(Cl)cc3Cl)cs2)cc1	11µM*	14%	1	i	2%
Cc1ccc(N(C(=O)c2csnn2)C(C(=O)NC2CCCCC2)c2ccccn2)c(C)c1 (stereo not given)	-4%	-1%	-32*	i	0%
Cc1ccsc1/C=N/n1cnc2sc(C)c(C)c2c1=O	11µM*	-3%	-1	i	0%
Nc1nc(N)c2ncn(C3C=CC(CO)C3)c2n1 (stereo not given)	14%	x	-1	i	x
CN(C(=O)CSc1nnc(-c2ccco2)o1)C1CCCCC1	u	-5%	-3	i	0%
Nc1c(C(=O)Nc2ccc(Cl)cc2)oc2ccccc12	2.5µM*	13%	-19	i	2%
Nc1nc(CSC(=S)N2CCOCC2)nc(Nc2ccccc2)n1	u	-6%	-1	i	2%
COC(=O)c1c(-c2ccc(S(C)(=O)=O)cc2)sc2ccc(OC)cc12	4.5µM*	5%	2	i	u
CCN(CC)S(=O)(=O)c1ccc(OC)c(NC(=O)C(C)Oc2ccc3c(C)cc(=O)oc3c2)c1 (stereo not given)	-25%	-2%	-31*	i	-22%
CCN(CC)CC(O)Cn1c(-c2ccccc2Cl)nc2ccccc21 (stereo not given)	-21%	16µM*	0	i	-4%
CC1=Nn2c(nnc2-c2ccco2)SC1	1%	x	0	-102%*	-1%
Cc1ccc(SCC(=O)c2ccc[nH]2)cc1	3.2µM*	6%	0	i	1%
O=c1cc(-c2ccccc2)nc2n1Cc1ccccc1-2	-69%	1%	-1	i	0%
COc1ccc(-c2nc3ccccc3o2)cc1NC(=O)CSc1ccc(Cl)cc1	66%	4%	-90*	i	1%
O=C(NCc1ccccn1)c1ccc(N2CCCC2=O)cc1	13µM*	-9%	-1	i	-1%
CC(C)C[C@H]1CN([C@@H](Cc2ccccc2)CN2CCC[C@H]2CN2C(=O)C(=O)NC[C@@H]2Cc2ccc(O)cc2)C(=O)C(=O)N1CC1CCCCCC1	-23%	x	1	i	x
Cc1noc(C)c1CSc1nc2ccccc2s1	-8%	-4%	0	i	0%
CCNc1ccc(C(=O)OCC(=O)Nc2cc(C)on2)cc1[N+](=O)[O-]	-6%	-5%	-1	i	1%
O=C(O)c1ccc(Nc2nc3ccccc3n3cnnc23)cc1	0%	x	x	x	x
SMILES	BRCA1 expr up	AT treatment	CCT modulator	Akt phos inh	Mm-Cpn inhibitor
COC(=O)[C@@H]1CCCN1C(=O)CCc1nnc(CCc2c[nH]c3ccccc23)o1	0%	29%	-6	i	3%
C(=NOCc1ccccc1)c1ccccn1	10µM*	x	2	i	x
COc1ccc(-c2sc(C(=O)c3ccc(Cl)cc3Cl)cc2CC(=O)O)cc1	-81%	4%	-1	i	50µM*
COC(=O)N1C(=O)[C@@](CC(C)C)(c2ccccc2)N1C(=O)OC	x	35µM*	x	x	-2%
O=C(CSc1nc2ccccc2o1)Nc1ccc(N2CCOCC2)c(Cl)c1	6.3µM*	-7%	1	i	0%
Cc1ccc(C)c(N(C)C(=O)c2ccc3c(=O)n4c(nc3c2)CCCCC4)c1	-43%	6%	-72*	x	1%
Cc1cc(C(=O)CSc2nnc(-c3ccco3)o2)c(C)n1-c1ccc2c(c1)OCCO2	-30%	-4%	1	i	-15%
Cc1ccc(NC(=S)N2CCCCCC2)cc1	13µM*	-6%	0	i	1%
O=C(COC(=O)c1cc2ccccc2oc1=O)Nc1ccc(F)cc1F	10µM*	u	2	i	0%
O=C(NCCSCc1ccco1)Nc1cccc(Cl)c1	u	6%	-2	i	1%
COc1cccc(-c2nc(-c3ccccn3)no2)c1OC	4.5µM*	4%	-3	i	2%
CCOc1ccc(NC(=O)N2CCC(C(=O)c3ccc(F)cc3)CC2)cc1	-25%	1%	-2	i	0%
CC(=O)Nc1ccc(C2=NN(c3ccccc3)C(c3ccccc3)C2)cc1 (stereo not given)	-23%	22µM*	-2	i	-4%
Cc1ccc([C@H]2C[C@H](n3cc(C4CC4)nn3)[C@@H](O)CN2CC2CCCCC2)cc1	-51%	x	0	i	x
COc1ccc2nc(C)cc(Sc3nc4ccccc4s3)c2c1	-84%	22µM*	-4	i	-16%
c1ccc(CCSc2ncnc3nc[nH]c23)cc1	3.2µM*	-1%	1	i	u
COC(=O)c1c(-c2ccc(OC)cc2)sc2cc(OC)c(OC)cc12	0%	22%	-2	i	u
CC(C)NC(=O)c1[nH]nc2c1CCc1ccccc1-2	2µM*	-9%	-2	i	-2%
CCOC(=O)C1CCN(C(=O)Nc2ccc(OC(F)(F)F)cc2)CC1	13µM*	-7%	-1	i	0%
CN1CCN(C(=O)c2cc(-c3cccc(Cl)c3)on2)CC1	u	-2%	-3	i	-7%
N#CCC(=O)Nc1ccc(C(=O)OCC(=O)c2ccc3c(c2)OCCO3)cc1	18%	1%	-1	i	u
COc1cccc(-c2nc(-c3ccc4c(c3)NC(=O)CO4)cs2)c1	10µM*	2%	-4	i	-15%
O=C(C[n+]1ccccc1Cl)c1ccc(O)c(O)c1	12%	x	x	x	x
O=c1[nH]c2cc3c(cc2cc1CN(CC1CCCO1)S(=O)(=O)c1ccc(Cl)cc1)OCCO3 (stereo not given)	-5%	12%	-4	x	-4%
O=C(Oc1oc(-c2ccco2)nc1C=Nc1ccccc1)c1ccoc1	27%	-3%	0	i	-2%
SMILES	BRCA1 expr up	AT treatment	CCT modulator	Akt phos inh	Mm-Cpn inhibitor
NS(=O)(=O)c1cccc(Nc2nc3ccccc3nc2NS(=O)(=O)c2ccc(Cl)cc2)c1	-77%	13%	1	i	2%
CCOC(=O)N1CCN(C(=O)CCS(=O)(=O)c2ccc3c(c2)CC(C)N3C(=O)CC)CC1 (stereo not given)	-30%	-2%	-77*	x	0%
O=C(c1cc2cc3ccc(Cl)cc3nc2o1)N1CCCCCC1	2.2µM*	4%	1	i	1%
Cc1ccc(S(=O)(=O)Oc2ccccc2)cc1	14%	x	0	i	x
Cc1ccc(NC(=O)CSCC(=O)NCc2ccco2)cc1	1%	-4%	2	i	0%
CCCCn1cc2c(c1-c1ccccc1Br)c(=O)n(C)c(=O)n2C	-8%	x	x	x	x
Cc1ccc(CON=C2CCN(c3ncc(C(F)(F)F)cc3Cl)CC2)cc1	25%	8%	-2	-112%*	3%
CCCC(C)C(=O)Nc1ncc(S(=O)(=O)c2ccc([N+](=O)[O-])cc2)s1 (stereo not given)	-41%	-1%	0	i	3%

Source: PubChem (National Center for Advancing Translational Sciences (NCATS))
